A number with no mark means an inactive call.

The nature of this experiment: basal 3T3-L1 adipocyte mitochondrial potential changes, profiling panel, cell-based, JC-1 fluorescence, 3T3-L1 adipocytes, 24 h, 100 nL compound (AID 1168). Further: test concentration not given here. To be noted: JC-1 mitochondrial fluorescence, higher = more signal, called active from +8 up or from −8 down.
Take `C=C[C@@H](COC(=O)OC(C)(C)C)N(Cc1ccc(OC)cc1)S(=O)(=O)c1ccc(Br)cc1`: the z-score was -0.239.

In the case of `COCCOC(=O)N1C(=O)[C@@]2(c3cc(C#CCC(C(=O)OC)C(=O)OC)ccc31)[C@H](C(=O)N1CCN(c3ncccn3)CC1)[C@H]1C(=O)O[C@H](c3ccccc3)[C@H](c3ccccc3)N1[C@@H]2c1ccccc1OCCO`, the z-score was 1.39.

On to `CN1C(=O)C2C=CC(C(O)c3ccccc3)N(N(c3ccccc3)c3ccccc3)C2C1=O` (stereo not given), for which the z-score is -0.791.

As to `COc1ccc([Si](C)(C)[C@H]2[C@H](CC(=O)N3Cc4ccccc4C[C@H]3CO)O[C@@]3(C(=O)N(Cc4cccc(N5CCC5=O)c4)c4ccccc43)[C@@H]2C)cc1`, the z-score was 0.465.

For the molecule `C=CCC(OC(C)=O)[C@@H]1[C@@H](N(Cc2ccc(-c3cccc(C(F)(F)F)c3)o2)C(=O)c2ccc(C)cc2)c2cc(OCCCO)ccc2N1C(=O)Cc1ccc2ccccc2c1` (stereo not given in full), the z-score is 0.417.

In the case of `Oc1ccc2cc[n+](Cc3sc4ccccc4c3Cl)cc2c1`, the z-score was -0.0649.

On to `COC(=O)C(CC#Cc1ccc2c(c1)[C@]1(C(=O)N2)[C@H](c2ccc(OCCO)cc2)N2[C@H](c3ccccc3)[C@H](c3ccccc3)OC(=O)[C@H]2[C@@H]1C(=O)N1CCc2cc(OC)c(OC)cc2C1)C(=O)OC`, for which the z-score is -0.0627.

`COc1ccc(CCNC(=O)[C@@]2(Sc3ccc(C)cc3)CC(=O)N(C(C)C)[C@@H]2c2ccc(CO)cc2I)cc1`: the z-score was -0.139.

For `CN(C)CCCC[C@@H]1NC(=O)[C@@H]2C[C@H](C(=O)NCCCCCCN)[C@H](c3cccc(OCCO)c3)N2C1=O`, the z-score is -0.735.

On to `C=CCN1C(=O)[C@]2(O[C@H](CCn3cc([C@H](O)c4ccccc4)nn3)[C@@H]([Si](C)(C)c3ccc(OC)cc3)[C@@H]2C)c2ccccc21`, for which the z-score is 0.203.

With `COC(=O)C(CC#Cc1ccc2c(c1)[C@]1(C(=O)N2)[C@H](C(=O)Nc2nc3ccccc3s2)[C@H]2C(=O)O[C@H](c3ccccc3)[C@H](c3ccccc3)N2[C@@H]1c1ccc(O)cc1)C(=O)OC`, the z-score is -0.383.

On to `COc1cc2c(cc1O)C(c1cccs1)N(C)CC2` (stereo not given), for which the z-score is -0.0427.

As for `C=CC[C@]1(C(=O)NCc2ccccc2)N=C(c2ccc(OCCCO)cc2)O[C@H]1c1ccccc1N=[N+]=[N-]`, the z-score is 0.474.

Regarding `O=C(c1ccccc1)N1Cc2ccccc2C[C@@]2(COC(c3ccc(OCCCO)cc3)=N2)C1=O`, the z-score is -0.768.

On to `C=C[C@H](C)[C@@H](OC(=O)Nc1ccc(OC)cc1)c1ccc(O)c2ccccc12`, for which the z-score is -1.19.

Take `CCC(CC)C(O)C1C=CC2C(=O)NC(=O)C2N1Nc1ccc(Cl)cc1Cl` (stereo not given): the z-score is -0.446.

Turning to `COc1ccc(C#Cc2ccc3c(c2)[C@]2(C(=O)N3)[C@H](c3ccccc3OCCO)N3[C@H](c4ccccc4)[C@H](c4ccccc4)OC(=O)[C@H]3[C@@H]2C(=O)Nc2nc3ccccc3s2)cc1`, the z-score is 2.29.

Regarding `O=C(CS)NCCCCCCNC(=O)[C@@H]1C[C@@H]2C(=O)N[C@@H](Cc3ccccc3)C(=O)N2[C@@H]1c1cccc(OCCO)c1`, the z-score is 0.476.

`CC(C)N1C(=O)c2ccccc2[C@](C)(C(=O)NCCN2CCOCC2)[C@@H]1c1ccc(CO)cc1`: the z-score is -0.537.

As to `CCCC=C(CCC)[C@@H](NC(=O)c1cccs1)c1ccc(C(F)(F)F)cc1`, the z-score was -0.229.

As for `C[N+](C)(C)CCCCNC(=O)[C@@H]1C[C@@H]2C(=O)N[C@@H](Cc3ccccc3)C(=O)N2[C@@H]1c1cccc(OCCO)c1`, the z-score was 0.924.

In the case of `Cc1ccc(S[C@]2(C(=O)NC3CC3)CC(=O)N(Cc3ccccc3)[C@@H]2c2ccc(CO)cc2I)cc1`, the z-score is 0.679.

Consider `CCOC(=O)C1=C[C@@H](C(C)(C)C)N(S(=O)(=O)c2ccc(C)cc2)[C@H]1c1ccc(F)cc1`, for which the z-score is -0.43.

As for `COc1ccc(C(O)C2C=CC3C(=O)N(Cc4ccccc4)C(=O)C3N2n2cnnc2)cc1OCc1ccccc1` (stereo not given), the z-score was -1.06.

As for `CC1CC/C=C\[C@H]2OC34C=CCN(C(C)(C)C)C(=O)[C@H]3N(CCO)C(=O)[C@@H]4C2C(=O)O1` (stereo not given in full), the z-score is -0.354.

For the origin of these results see PubChem BioAssay.
